An excerpt weighted towards active compounds, which were near 10% of everything screened.
Six1-Eya2 inh – blocks human Six1 binding to Eya2; Q15475+O00167; AlphaScreen GST-Six1/His-Eya2 binding, biochemical; active compounds read low; activity change, % (concentration not given with the values); 360,000 tested, 0.56% active; in the data active = activity change below about -65%; inconclusive = mostly about -30% to -63%; note: % is set by controls: 0 for no effect and ±100 for the full control effect
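Compounds are tested against tagged Six1 and Eya2 proteins bridged by glutathione donor and nickel acceptor beads; after a one-hour incubation at 37 °C without light, AlphaScreen emission is recorded.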
JMJD2A Tudor inh – inhibitors of human JMJD2A Tudor domain; 390,000 tested, 4.4% active; Potency, µM (top dose mostly 114 µM), without a hit: top-dose activity change, negative = inhibition, most hits filed as inhibitors; O75164; AID 504339; AlphaScreen JMJD2A-Tudor / H3K4me3 peptide binding; note: potency is the fitted concentration of half-maximal effect; % is set by controls: 0 for no effect and ±100 for the full control effect; nearly all actives have a fitted effect of over 50% in size
G9a inh – G9a (human) methyltransferase inhibition; Q96KQ7; G9a H3K9 monomethylation, AlphaScreen, 2 h; Potency, µM (highest dose often 102 µM), inactives show at the highest dose activity, negative = inhibition, actives largely listed as inhibitors; 350,000 tested, 8.8% active; note: potency is the fitted concentration of half-maximal effect; % is set by controls: 0 for no effect and ±100 for the full control effect; nearly all actives have a fitted effect of over 75% in size
Target sequence (Q96KQ7 913-1193 limits assumed): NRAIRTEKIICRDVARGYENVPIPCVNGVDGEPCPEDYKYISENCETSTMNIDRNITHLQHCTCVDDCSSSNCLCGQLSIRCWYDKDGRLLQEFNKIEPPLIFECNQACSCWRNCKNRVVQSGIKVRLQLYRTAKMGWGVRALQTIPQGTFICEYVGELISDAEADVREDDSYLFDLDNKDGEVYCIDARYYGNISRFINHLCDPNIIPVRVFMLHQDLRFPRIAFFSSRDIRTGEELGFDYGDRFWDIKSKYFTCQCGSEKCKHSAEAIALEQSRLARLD
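Step 1: enzyme (final 20 nM) with compound, 15 min RT. Step 2: substrate peptide 500 nM and SAM 20 uM, 2 h RT. Step 3: anti-H3K9me1 antibody and AlphaScreen beads, 10 min, then plate read.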
HP1b chromo inh – HP1-beta chromodomain-methylated histone interaction inhibition | AlphaScreen HP1-beta / biotin-H3K9me3 peptide binding | P83916 | 390,000 tested, 0.56% active | Potency, µM (titrated, usually from 114 µM), without a hit: top-dose activity change, negative = inhibition, actives largely listed as inhibitors; note: potency is the fitted concentration of half-maximal effect; nearly all actives have a fitted effect of over 70% in size
Target sequence (P83916 whole entry, looked up): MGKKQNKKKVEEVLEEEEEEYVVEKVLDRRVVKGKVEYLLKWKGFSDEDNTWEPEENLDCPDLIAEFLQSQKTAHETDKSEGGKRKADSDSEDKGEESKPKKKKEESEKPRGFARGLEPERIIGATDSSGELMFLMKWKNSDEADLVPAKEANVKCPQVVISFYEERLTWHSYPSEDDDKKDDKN
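AlphaScreen: HP1-beta (50 nM) preformed 30 min with biotin-H3(1-18)K9me3 peptide (50 nM) in PBS pH 7.4, 0.01% Tween-20. Compound added for 30 min at RT, then streptavidin donor/nickel chelate acceptor beads (10 ug/mL) for 30 min.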
BAZ2B inh – inhibitors of human BAZ2B bromodomain; Q9UIF8; AlphaScreen BAZ2B-H3K14Ac peptide displacement; Potency, µM (doses to about 114 µM), without a hit: top-dose activity change, negative = inhibition, most hits filed as inhibitors; 360,000 tested, 4.4% active; note: potency is the fitted concentration of half-maximal effect; % is set by controls: 0 for no effect and ±100 for the full control effect; nearly all actives have a fitted effect of over 60% in size
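Compounds, titrated to a top concentration of 110 uM, were incubated 30 min at room temperature with preformed BAZ2B/acetyl-K14 H3 peptide complex (50 nM each). Proximity signal was measured by AlphaScreen after 20 min with beads.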
CtBP-E1A blk – CtBP/E1A binding inhibition; AlphaScreen GST-E1A/His-CtBP binding, 1536-well; active compounds read low; activity change, % (concentration not given with the values); 340,000 tested, 0.49% active; AID 651724; in the data active = activity change below about -65%; inconclusive = mostly about -30% to -63%; note: % is set by controls: 0 for no effect and ±100 for the full control effect
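Homogeneous bead-based format: GST-tagged E1A captured on glutathione donor beads, His-tagged CtBP on nickel acceptor beads; compounds precede bead addition by 2 h at 37 °C.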
An asterisk follows results filed as active; ? = inconclusive; · = not tested or not shown; [ ] = another dose, or the depositor's remark. Unless noted, calls come from the whole dose curve; as a rule, active = well fitted inhibition curve with a large enough effect; inconclusive = small, poorly fitted or top-dose-only effect; inactive = no such curve, though single readings can be large or run the other way.

SMILES	Six1-Eya2 inh	JMJD2A Tudor inh	G9a inh	HP1b chromo inh	BAZ2B inh	CtBP-E1A blk
CCc1nnc(SCc2nc(-c3ccc(OC)c(OC)c3)oc2C)c2cc3sc(C)cc3n12	·	-16%	-28%[59 µM]	12%	-12%	·
S=C(c1ccc(-c2ccc(Cl)cc2Cl)o1)N1CCCCC1	?	?	?	-42%	22µM*	-29
COc1ccc(-c2c(C(=O)O)nc3ccccc3c2C(=O)O)cc1	5	25µM*	?	2%	-28%	4
O=C(Nc1cc([N+](=O)[O-])ccc1O)NC1CCS(=O)(=O)C1 (stereo not given)	-1	-2%	16µM*	19%	10%	-6
NC(Cc1ccccc1)c1csc(Nc2ccc(C(=O)NCCO)cc2)n1 (stereo not given)	-16	·	·	·	·	-9
CCOC(=O)c1c(NC(=O)Cn2cnc([N+](=O)[O-])n2)sc2c1CCCC2	2	-16%	45µM*	-10%	8%	-8
O=C(NCCCN1CCOCC1)c1sc2cc([N+](=O)[O-])ccc2c1Cl	-7	79µM*	0.89µM*	?	-32%	-4
COc1ccccc1N1CCN(C(=O)c2nc(-c3ccc(C)cc3)n3c2CCCCC3)CC1	·	-30%	?	-1%	-19%	·
Cc1ccc(CN2CCNC(=O)C2CC(=O)N(C)C2CCCCC2)cc1 (stereo not given)	-2	4%	45µM*	28%[57 µM]	-12%	8
COc1ccc(NC(=O)CCc2ccccc2)cc1NC(=O)c1ccco1	-3	-9%	17%[59 µM]	22%	0%	6
Cc1sc2ncn(CC(=O)Nc3cccc(S(N)(=O)=O)c3)c(=O)c2c1-c1ccccc1	0	-32%	?	53%	-38%	-8
COc1cc(O)c2c(c1)OC(c1ccc(O)cc1)CC2=O (stereo not given)	19	-23%	-7%[59 µM]	74%	-10%	19
CC(CN1CCC(O)CC1)c1ccccc1 (stereo not given)	2	2.8µM*	·	?	?	-9
Cc1nc2ccccc2n1/N=C/c1cccnc1	-1	-14%	14%	7%	5%	-5
O=C(Nc1ccc(-c2n[nH]c(=S)o2)cc1)c1ccccc1Br	-8	-4%	8.9µM*	22%	-1%	·
COc1ccc(C2CC(=O)N(Cc3cccc(F)c3)c3ccccc3S2)cc1 (stereo not given)	·	13%	15%[59 µM]	40%	2%	·
Cc1ccc(C(C)C)c(OCCNCCc2ccccc2)c1	1	25µM*	·	?	?	11
COc1cccc(C2c3c(ncn(CCN4CCOCC4)c3=N)Oc3ccc4ccccc4c32)c1 (stereo not given)	·	-35%	·	·	·	·
COc1ccc(Cl)cc1N/C(N)=N/c1nc(C)cc(=O)[nH]1	12	?	20µM*	24%	-12%	9
CCN1CCN(C(=S)Nc2cccc([N+](=O)[O-])c2)CC1	5	-16%	71µM*	5%	-7%	7
CC(C)(C)c1ccc(NC(=O)Nc2ccc(F)cc2)cc1	2	35µM*	-8%	-10%	2%	5
O=[N+]([O-])c1ccc(O)c(/C=N/Nc2ccccn2)c1	-90*	?	-15%	23%	4.5µM*	-92*
COc1ccc(S(=O)(=O)NC(CC(=O)O)c2ccco2)cc1 (stereo not given)	-1	-4%	1%	32%	3%	-3
O=c1[nH]c(-[n+]2ccc3ccccc3c2)c(/C=N/N=C(\[O-])c2ccccc2)s1	-12	-9%	?	35%	-18%	-6
O=C(COc1ccc(F)cc1)Nc1cc(Cl)ccc1-n1cncn1	21	-11%	56µM*	12%	9%	-14
SMILES	Six1-Eya2 inh	JMJD2A Tudor inh	G9a inh	HP1b chromo inh	BAZ2B inh	CtBP-E1A blk
CCN(Cc1ccccc1)C(=O)CN1C(=O)COc2ccc(S(=O)(=O)N(CC)CC)cc21	·	-17%	0%[59 µM]	12%	-10%	·
CCOc1ccc(N2C(=O)CC(Cc3cc(C)cc(C)c3)C2=O)cc1 (stereo not given)	9	-4%	·	43%	-8%	·
CCN(CC)c1ccc(/C=N/OCC(=O)N2CCCc3ccccc32)cc1	-29	?	40µM*	?	?	-27
CCCCCNC(=O)c1cc2c(=O)n3ccccc3nc2n1C	·	?	?	5%	?	·
CC1(C)CC(=O)C=C(Nc2ccc(O)c(C(=O)O)c2)C1	-1	-29%	45µM*	41%	-19%	-7
CCOc1ccccc1NC(=O)CSc1nc(N)c(C#N)cc1C#N	-9	-13%	?	30%	-26%	-9
CCCOc1ccccc1C(=O)Nc1nc2c(s1)CCCC2	·	-5%	18%[59 µM]	57%	1%	·
Cc1cc(OCC(=O)Nc2ccc(N3CCN(C)CC3)cc2)ccc1Cl	-2	?	?	2%	-35%	-1
Cc1cc(C)c(OCCN2C(=O)NC(C)(C)C2=O)c(Cl)c1	6	-2%	-44%	50%	7%	6
CCN1CCN(C(=S)NCC2CCCO2)CC1 (stereo not given)	7	7.9µM*	40µM*	?	50µM*	·
Cc1ccc(S(=O)(=O)N2CCN(Cc3cc(Br)ccc3O)CC2)cc1	·	-15%	-32%[59 µM]	24%	-2%	·
CN1CCN(C(CNS(=O)(=O)c2ccc(Br)cc2)c2ccc3c(c2)OCO3)CC1 (stereo not given)	1	-16%	79µM*	19%	0%	-16
